# Screening results from PubChem.
# Sampled rows, rich in hits. Any-hit rate of the full collection: about 4.6%.
# D1 antag: human D1 dopamine receptor antagonism; P21728; HEK293 TREx D1 cells, calcium flux, dopamine EC80; stronger effect = lower value; hit rate 3.2% among 360,000; activity change, negative = inhibition, % at 10 µM; in the data active means activity change below about -30%
# Target sequence (P21728 whole entry, looked up): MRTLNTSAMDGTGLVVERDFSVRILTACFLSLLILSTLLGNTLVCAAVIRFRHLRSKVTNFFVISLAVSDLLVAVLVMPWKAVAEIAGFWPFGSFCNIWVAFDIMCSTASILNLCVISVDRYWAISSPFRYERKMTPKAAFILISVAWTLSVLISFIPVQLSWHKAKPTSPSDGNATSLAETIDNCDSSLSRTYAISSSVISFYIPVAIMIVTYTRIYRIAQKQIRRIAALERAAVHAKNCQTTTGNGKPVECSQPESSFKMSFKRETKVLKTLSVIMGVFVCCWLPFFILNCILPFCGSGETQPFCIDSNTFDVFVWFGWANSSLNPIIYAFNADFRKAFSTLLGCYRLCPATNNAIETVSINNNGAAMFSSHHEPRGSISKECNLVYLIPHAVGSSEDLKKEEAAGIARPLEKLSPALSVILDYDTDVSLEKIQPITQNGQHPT
#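 Kinetic fluorescence of a calcium dye serves as the read-out. D1-expressing Hek293 Trex cells, induced overnight at 30 C, are exposed to compound for 180 s before an EC80 dopamine addition, then read 180 s further.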
# D1 agonist: human D1 receptor agonism. P21728. HEK293 T-REx D1 cells, calcium flux, agonist mode. activation, % at 2 µM. hit rate 1% among 360,000. AID 504660
#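 Agonism was scored from calcium flux recorded over 180 s (1 read/s) after pintool compound addition, following a 10-cycle baseline. Cells were inducible force-coupled HEK293 TREx D1, plated overnight at 30 C and loaded with no-wash calcium dye.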
# TRHR enhancer: allosteric enhancers of human TRH receptor | P34981 | TRHR cells, fluo-8 calcium fluorescence, EC20 TRH enhancement | enhancement, % at 2 µM | hit rate 0.66% among 360,000 | AID 493056; in the data active means enhancement above about 30%
#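 TRHR-expressing cells loaded with fluo-8 calcium dye were read kinetically (ex 480/em 530) during compound addition, then stimulated with an EC20 of TRH (10 nM final). Enhancement of the Gq-mediated intracellular calcium response was scored.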
# TRHR agonist: agonists of human TRH receptor | AID 493084 | activation, % at 2 µM | P34981 | TRHR cells, calcium flux fluo-8, FDSS agonist mode | hit rate 0.18% among 360,000
#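 Fluo-8-loaded TRHR cells; 10 s baseline, compound added, kinetic Ca2+ fluorescence read 1/s, agonist mode.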
# D1 potentiator: human D1 dopamine receptor positive modulation; P21728; HEK293 TREx D1 cells, calcium flux, dopamine EC20 potentiation; potentiation, % at 10 µM; hit rate 0.036% among 360,000; AID 504651; in the data active means potentiation above about 30%
# Hits are given with their value; – = inactive; · = no result given; ! = a repeat was not active. Unless noted, no stated cut-off is given here; in the data, active means activation above about 30%; inactive means the rest.
SMILES,D1 antag,D1 agonist,TRHR enhancer,TRHR agonist,D1 potentiator
CC(C)CCOc1ccccc1Cn1c(=O)sc2ccccc21,–,34.8,–,–,–
COc1ccc(C2CC(c3ccccc3)=NN2c2ccc(N)cc2)cc1 (stereo not drawn),-30,–,–,–,–
Cc1ccc(-c2noc(-c3nnn(CC(=O)Nc4cccc(C(F)(F)F)c4)c3N)n2)cc1,–,–,–,–,–
O=C(O)COc1ccccc1/C=N/NC(=O)CNC(=O)c1ccco1,-58.1,–,–,–,–
O=C(NCc1nnc(SCC(=O)N2CCC(Cc3ccccc3)CC2)o1)c1ccccc1F,–,33,–,–,–
COC(=O)c1ccc(NC(=O)CSCc2ccccc2C)cc1,–,–,40,–,–
O=C(CSc1nc2ccccc2s1)NCC1CCCO1 (stereo not drawn),-33,–,–,–,–
Cc1ccc(O)c(C(=O)c2cc(C#N)c(=O)n(-c3nccs3)c2)c1,–,331,–,–,–
CCOC(=O)c1c(C)[nH]c(C(C)=O)c1C,–,–,–,–,–
COc1cccc(CN2CCN(C(=O)c3ccc(-c4ccccc4)cc3)CC2)c1OC,-37,–,–,–,–
Cc1c(-c2cccc(NC(=O)Nc3ccccc3)c2)nc2ncccn12,-56,–,–,–,–
CN(C)CCN=Cc1c(O)n(-c2ccc(S(=O)(=O)N3CCOCC3)cc2)c(=O)c2ccccc12,–,–,–,–,–
CC(=O)NC12CC3CC(C1)CC(C(=O)N1CCN(S(=O)(=O)c4cccc(C(F)(F)F)c4)CC1)(C3)C2,–,38,–,–,–
O=C(c1ccco1)N1CCCC(N2CCN(c3ccccc3F)CC2)C1 (stereo not drawn),–,–,–,–,–
CC(C)c1nn2c(=O)cc(COC(=O)c3ccc(NC(=O)c4ccccc4Cl)cc3)nc2s1,–,–,–,–,–
Cc1cc(C)c(C(=O)COC(=O)CCn2c(C)csc2=O)cc1C,–,–,–,–,–
CCOc1cc(CNCC(C)C)cc(Cl)c1OCc1ccccc1,–,47,–,–,–
O=C(NCCc1ccccc1)C(=O)Nc1nccs1,–,33,–,–,–
O=C(c1cccc(S(=O)(=O)N2CCN(c3ccc(F)cc3)CC2)c1)N1CCCCCCC1,–,–,–,–,–
O=C1/C(=C/c2ccco2)Oc2c1ccc(O)c2CN1CCCCC1,–,–,–,–,–
CCOC(=O)CCCn1c(C)nc(=O)c(-c2ccccc2)c1C,-34,–,–,–,–
CCCc1cc(C(=O)Nc2cccc([N+](=O)[O-])c2)cs1,-32,–,–,–,–
Cc1ccc(C(=O)NCC(=O)OCC(=O)c2ccc(C)c([N+](=O)[O-])c2)cc1,-46,–,–,–,–
COc1ccc2nc(NC(=O)c3cccc(-c4cc5ccccc5oc4=O)c3)sc2c1,-33,–,–,–,–
COc1cccc(N2CCN(C(=O)c3ccc(CS(=O)Cc4ccccc4Cl)o3)CC2)c1 (stereo not drawn),–,–,–,–,–
SMILES,D1 antag,D1 agonist,TRHR enhancer,TRHR agonist,D1 potentiator
CCOc1ccc(S(=O)(=O)N(C(=O)c2ccncc2)c2ccc3oc(C)c(C(=O)OC)c3c2)cc1,-46,–,–,–,–
Cc1csc(NC(=O)c2cccnc2)n1,-36,–,–,–,–
COc1ccc(-c2noc(CCC(=O)NCCCN3CCN(c4ccc(F)cc4)CC3)n2)cc1,-73,35,–,–,–
Cc1cc(Cl)ccc1N=c1ssnc1Cl,–,30.0,–,–,–
Cn1ccc2cc(-c3ccc4ncnc(NCc5cccc(F)c5)c4c3)ccc21,–,–,–,–,–
CCc1ccc(C2=C(C)C(N3CCC(C(=O)NCCc4ccco4)CC3)=NS2(=O)=O)cc1,–,–,–,–,–
O=C(CN1C(=O)CC(c2ccccc2)=Nc2ccccc21)Nc1ccc(Br)cc1,–,–,–,–,–
C/C(=N\NS(=O)(=O)c1ccccc1)c1ccccc1,–,–,–,–,–
Nc1ccc2nc(SCC(=O)Nc3ccc(N4CCOCC4)c(Cl)c3)sc2c1,-34,–,–,–,–
CCCCCc1ccc(OCCCC[n+]2ccccc2)c(CCCCC)c1,–,96,–,–,–
Cc1ccc(NC(=O)CSc2nnnn2-c2cccnc2)c(C)c1,–,–,–,–,–
O=C(CCn1nnc2ccccc21)Nc1nnc(-c2ccccc2F)s1,–,–,–,–,–
S=C(NCc1ccccc1)N1CCN(c2ccccc2)CC1,-31,–,–,–,–
Cc1cc(C)cc(NC(=O)C2CCCN(S(=O)(=O)c3cccc4nsnc34)C2)c1 (stereo not drawn),–,–,–,–,–
CCCCN1C(=O)C2(NNc3ccccc3O2)c2ccccc21 (stereo not drawn),·,74,–,–,–
CCOC(=O)CSc1nc2cc3c(cc2c(=O)n1CCCC(=O)NCc1ccc2c(c1)OCO2)OCO3,–,–,–,–,–
CCN1CCc2c(sc(NC(=O)Cc3ccccc3)c2C(N)=O)C1,–,–,–,–,–
Cc1ccccc1OCC(=O)NNC(=S)NC(=O)c1ccccc1[N+](=O)[O-],-57,–,–,–,–
COc1ccc(OC)c(-c2c3cc(O)c(=O)cc-3oc3cc(O)c(O)cc23)c1,–,44,–,–,–
CC(C)CN(CC(C)C)c1nnc(NC(=O)Nc2cccc(C(F)(F)F)c2)s1,–,–,–,–,–
CN(CCOc1ccc(Cl)cc1)C(=O)C1CCN(C(=O)c2ccc(F)cc2)CC1,-33,–,–,–,–
CC(=O)Nc1ccc(S(=O)(=O)NCc2cccn2Cc2cccc(C)c2)cc1,–,–,–,–,–
CCOC(=O)c1c(C=O)c(C)n(Cc2ccc(C)cc2)c1C,-56,104,–,–,–
CN(C(=O)CN1C(=O)NC2(CCc3ccccc32)C1=O)C1CCS(=O)(=O)C1 (stereo not drawn),-30.6,–,–,–,–
CCN(C(=O)COC(=O)CCC(=O)c1cccs1)c1c(N)n(Cc2ccccc2)c(=O)[nH]c1=O,–,–,–,–,–
SMILES,D1 antag,D1 agonist,TRHR enhancer,TRHR agonist,D1 potentiator
COCCNC(=O)c1cccc(OC2CCN(Cc3ccc(C(C)C)cc3)CC2)c1,–,–,–,–,–
CC(C)C[C@H](N)c1nnc(S(=O)(=O)Cc2ccc(F)cc2)o1,-70.3,–,–,–,–
COc1cccc(C(=O)Oc2c(Br)cc(Br)cc2/C=N/NC(=O)c2cc(C)[nH]n2)c1,-32,–,–,–,–
O=C(OCCN1C(=O)c2cccc3c(N4CCOCC4)ccc(c23)C1=O)c1ccccc1Cl,–,167.4,–,–,–
CC(C)(C)C(=O)Cn1ncc(Cl)c(Cl)c1=O,–,–,32,–,–
CC1(C)CC(=O)C2=C(C1)NC(=O)CC2c1ccccc1F (stereo not drawn),-30.6,–,–,–,–
